Measured values as given in PubChem BioAssay (NCI).
The panel holds about 79,000 compounds, 15% with a hit somewhere; the sample as a whole holds those more often. Values without a mark were called inactive. The source made the active and inactive calls. Cut-off read from the data, not from the text of the source: active = growth inhibition above about 70%; inactive = the rest.

How the values were obtained:
[1] = NCI Yeast Anticancer Drug Screen. Data for the rad50 strain (AID 155);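 note: 0% = growth of vehicle-only cultures of the same strain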; conditions: S. cerevisiae rad50 strain growth inhibition, stronger effect = higher value
Method in brief: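 Genetically altered yeast (DNA repair pathway); compound treatment; growth inhibition vs vehicle ctrl.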

[2] = NCI Yeast Anticancer Drug Screen. Data for the mec2-1 strain (AID 157); conditions: S. cerevisiae mec2-1 strain, stronger effect = higher value
Method in brief: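 Using mec2-1 yeast: add compound, measure growth, express inhibition versus vehicle-treated cultures.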

[3] = NCI Yeast Anticancer Drug Screen. Data for the sgs1 mgt1 strain (AID 161);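 note: 0% = growth of cultures given vehicle only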; conditions: S. cerevisiae sgs1 mgt1 strain, stronger effect = higher value
Method in brief: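 This yeast growth screen uses a strain with defined DNA-repair lesions; compound-treated growth is compared with vehicle-treated growth.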

[4] = NCI Yeast Anticancer Drug Screen. Data for the cln2 rad14 strain (AID 165);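 note: 0% = growth equal to vehicle treated cultures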; conditions: S. cerevisiae cln2 rad14 strain, stronger effect = higher value
Method in brief: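 Yeast strain cln2 rad14, bearing defects in cell cycle control and DNA repair, serves as the test system; values reflect growth inhibition compared with vehicle.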

[5] = NCI Yeast Anticancer Drug Screen. Data for the bub3 strain (AID 167); conditions: S. cerevisiae bub3 mutant strain, stronger effect = higher value
Method in brief: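 Yeast carrying a defined mutation is treated with each compound, and growth is compared with that of vehicle-exposed cells to give inhibition.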

[6] = NCI Yeast Anticancer Drug Screen. Data for the mlh1 rad18 strain (AID 175); conditions: S. cerevisiae mlh1 rad18 strain growth inhibition, stronger effect = higher value
Method in brief: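 Steps: expose repair-defective yeast to compound; measure growth; express inhibition against vehicle-treated controls.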

[7] = at 5.0 µM (retest, dose inferred, filed as 0.5)
[8] = at 50.0 µM (retest, dose inferred, filed as 5.0)

| Structure (SMILES) | growth inhibition [1, 7] [%] | growth inhibition [1, 8] | growth inhibition ([1]; at 50.0 µM) | growth inhibition [2, 7] [%] | growth inhibition [2, 8] | growth inhibition ([2]; at 50.0 µM) | growth inhibition [3, 7] [%] | growth inhibition [3, 8] | growth inhibition ([3]; at 50.0 µM) | growth inhibition [4, 7] [%] | growth inhibition [4, 8] | growth inhibition ([4]; at 50.0 µM) | growth inhibition [5, 7] [%] | growth inhibition [5, 8] | growth inhibition ([5]; at 50.0 µM) | growth inhibition [6, 7] | growth inhibition [6, 8] | growth inhibition ([6]; at 50.0 µM) |
| --- | --- | --- | --- | --- | --- | --- | --- | --- | --- | --- | --- | --- | --- | --- | --- | --- | --- | --- |
| CC(c1ccccc1C(=O)O)c1cccc2ccccc12 (configuration not stated) | 4 | 89% (active) | 87.3% (active) | -3 | 91% (active) | 92.3% (active) | 6 | 90% (active) | 83.3% (active) | 6 | 98% (active) | 97.5% (active) | -7 | 88% (active) | 91.5% (active) | -12% | 92% (active) | 92.8% (active) |
| O=C(C[n+]1ccccc1Cl)c1ccc(F)cc1 | -3 | 99% (active) | -8% | -1 | 100% (active) | -0.8% | -1 | 99% (active) | 11.7% | -3 | 99% (active) | 79.5% (active) | 4 | 99% (active) | 1.45% | -1% | 99% (active) | -12% |
| c1ccc(Nc2cccc3ccccc23)cc1 | -4 | 95% (active) | 94.8% (active) | -5 | 81% (active) | 96.2% (active) | -3 | 62% | 95.8% (active) | -1 | 32% | 95.1% (active) | 43 | 95% (active) | 91.5% (active) | -1% | 88% (active) | 95.5% (active) |
| CC1C/C(=N\N(C)C)C(C#N)(C#N)C1(C#N)C#N (configuration not stated) | 30 | 99% (active) | 81% (active) | 45 | 99% (active) | 81.1% (active) | 26 | 97% (active) | 66.5% | 27 | 79% (active) | 37.8% | 47 | 99% (active) | 62.2% | 59% | 99% (active) | 92% (active) |
| CCc1ccc(CC(=O)O)c2ccc3c(C)ccc(C)c3c12 | 15 | 96% (active) | 98.9% (active) | 14 | 98% (active) | 95.8% (active) | 14 | 97% (active) | 98.6% (active) | 19 | 93% (active) | 95.8% (active) | 11 | 51% | 63.5% | 8% | 96% (active) | 94.4% (active) |
| CCOC(=O)CN1CCCC(C(=O)CC2(O)C3(Cl)C4(Cl)C5(Cl)C(Cl)(Cl)C6(Cl)C4(Cl)C2(Cl)C6(Cl)C53Cl)C1 (configuration not stated) | 62 | 98% (active) | 52.5% | 54 | 99% (active) | 49.9% | 61 | 99% (active) | 55% | 36 | 99% (active) | 71.2% (active) | 59 | 99% (active) | 48.5% | 87% (active) | 99% (active) | 50.3% |
| COc1cc2c(cc1O)CCCCC2 | 4 | 4% | 41.1% | 3 | -2% | -29.2% | 1 | 8% | 6.9% | -2 | -7% | 0% | -4 | 0% | -7.5% | -3% | 3% | 43% |
| O=c1c(O)c(-c2ccc(Cl)cc2)oc2cc(O)ccc12 | 4 | 52% | 88.7% (active) | 2 | 86% (active) | 77.7% (active) | 1 | 54% | 89.7% (active) | -7 | -2% | -9.3% | 3 | 51% | 59.5% | 7% | 50% | 91.5% (active) |
| O=c1oc(-c2ccccc2Br)ns1 | 0 | 99% (active) | 98.8% (active) | 3 | 100% (active) | 99.6% (active) | 9 | 99% (active) | 99.4% (active) | 4 | 99% (active) | 89.8% (active) | -8 | 99% (active) | 97.5% (active) | 6% | 99% (active) | 99.3% (active) |
